{"source": "PubChem BioAssay (NCATS)", "note": "The source made the active and inactive calls. Calls come from the whole dose curve; as a rule, active = well fitted activation curve with a large enough effect; inconclusive = small, poorly fitted or top-dose-only effect; inactive = flat fitted curve, though single readings scatter.", "data": [{"assay": "Cellular Toxicity (caspase-3) HepG2 (AID 654);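 note: cells exposed to compound for 16 hours before reading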", "conditions": "HepG2 caspase-3 activation, luminescence, 0% = DMSO only, 100% = tamoxifen; series mostly up to 92.2 µM", "text": "NIH Chemical Genomics Center [NCGC]\nNIH Molecular Libraries Screening Centers Network [MLSCN]\nNational Institutes of Environmental Health Sciences [NIEHS]\nNational Toxicology Program [NTP]\nWe have developed a 1536-well cell-based assay for quantitative high throughput screening (qHTS) against a number of cell lines to determine in vitro caspase 3/7 of small molecules. This particular assay uses the HepG2 cell line which is derived from human hepatocellular carcinoma.\nNCGC Assay Protocol Summary:\nThe Caspase-Glo 3/7 assay (Promega) is a homogeneous method to measure caspase-3 and caspase-7 activities in cultured cells. The quantitation of caspase 3/7 activity is based on the cleavage of a peptide-aminoluciferin substrate. After caspase cleaves the substrate the free aminoluciferin is liberated and serves as the substrate of luciferase, which generates the light. The luminescent signal is proportional to amount of caspase 3/7 activity present.\nUsing the Caspase-Glo 3/7 assay, the amount of caspase 3/7 activity was measured in the HepG2 cell line with complete culture medium following compound treatment for 16 hours. The assay was performed in opaque white 1536-well plates. In the screen, tamoxifen and doxorubicin were used as positive controls. Library compounds were measured for their ability to cause the activation of caspase 3/7 in the cell line, as reflected by an increase in luminescence signal, in a concentration-dependent manner. Data were normalized to the controls for basal activity (DMSO only) and 100% stimulation (100 uM tamoxifen). AC50 values were determined from concentration-response data modeled with the standard Hill equation.\nqHTS protocol for caspase 3/7 assay in HepG2 cells\n[Step] [Parameter] [Value] [Description]\n1. Reagent; 5 uL; 1500 HepG2 cells/well\n2. Time; 5 hr; 37 °C incubation\n4. Controls; 23 nL; Tamoxifen 0.23 uM to 100 uM & Doxorubicin 7.0 pM to 100 uM\n5. Time; 16 hr; 37 °C incubation\n6. Reagent; 5 uL; Caspase-Glo 3/7 reagent\n7. Time; 20 min; Room Temperature\n8. Detection; Luminescence; Viewlux plate reader\nKeywords: caspase 3/7, apoptosis, HepG2 cell line, luminescence, NTPHTS, NTPHTS_NCGC, NIEHS, EPA, DSSTox, MLSMR, MLSCN, NIH Roadmap, qHTS, NCGC", "values": [{"smiles": "CCO", "outcome": "inactive"}, {"smiles": "CCC(O)OC(O)CC", "note": "(stereo not given)", "outcome": "inactive"}, {"smiles": "C=C(C)C1CC=C(C)C(O)C1", "note": "(stereo not given)", "outcome": "inactive"}, {"smiles": "CC1=C2[C@H](/C=C(\\C)C(=O)O)CC[C@@H](C)[C@H]2CC1", "outcome": "inactive"}, {"smiles": "CC12CCC(CC1=O)C2(C)C", "note": "(stereo not given)", "outcome": "inactive"}, {"smiles": "CCCCCCCCCCCC(=O)O", "outcome": "inactive"}, {"smiles": "O=C(/C=C/c1ccc(O)c(O)c1)O[C@@H](C(=O)O)[C@@H](OC(=O)/C=C/c1ccc(O)c(O)c1)C(=O)O", "outcome": "inactive"}, {"smiles": "Cc1ccc([N+](=O)[O-])cc1N", "outcome": "inactive"}, {"smiles": "CCC(C)c1ccccc1O", "note": "(stereo not given)", "outcome": "inactive"}, {"smiles": "CCCCCCCCO", "outcome": "inactive"}, {"smiles": "C=CC(=O)OCCOCCOCCOCCOC(=O)C=C", "outcome": "inactive"}, {"smiles": "O=C(O)c1ccc(O)cc1O", "outcome": "inactive"}, {"smiles": "CC1=CC(C)(C)Nc2ccccc21", "outcome": "inactive"}, {"smiles": "O=C(O)c1ccccc1C(c1ccc(O)cc1)c1ccc(O)cc1", "outcome": "inactive"}, {"smiles": "CCO[Si](CCCN)(OCC)OCC", "outcome": "inactive"}, {"smiles": "COCC(=O)O", "outcome": "inactive"}, {"smiles": "O=C(O)CC(C(=O)O)C(CC(=O)O)C(=O)O", "note": "(stereo not given)", "outcome": "inactive"}, {"smiles": "Clc1cc(Cl)c(Cl)c(Cl)c1Cl", "outcome": "inactive"}, {"smiles": "C1OCOCO1", "outcome": "inactive"}, {"smiles": "Nc1ccc(Cl)cc1Cl", "outcome": "inactive"}, {"smiles": "CCCCOCCO", "outcome": "inactive"}, {"smiles": "O[C@@H]([C@H](O)[C@@H](O)CBr)[C@@H](O)CBr", "outcome": "inactive"}, {"smiles": "O=NO", "outcome": "inactive"}, {"smiles": "c1ccc2scnc2c1", "outcome": "inactive"}, {"smiles": "O=[N+]([O-])c1cccc(Cl)c1Cl", "outcome": "inactive"}, {"smiles": "c1ccc2c(c1)c1cccc3ccc4cccc2c4c31", "outcome": "inactive"}, {"smiles": "Cc1ccc(N)c([N+](=O)[O-])c1", "outcome": "inactive"}, {"smiles": "OCCNCCO", "outcome": "inactive"}, {"smiles": "Cc1cccc([N+](=O)[O-])c1C", "outcome": "inactive"}, {"smiles": "CCCCCCCCCCCCCCC1CO1", "note": "(stereo not given)", "outcome": "inactive"}, {"smiles": "Clc1cc(Cl)c(Cl)cc1Cl", "outcome": "inactive"}, {"smiles": "CCCN(CCC)C(=O)SCC", "outcome": "inactive"}, {"smiles": "CC1(C)CC(N=C=O)CC(C)(CN=C=O)C1", "note": "(stereo not given)", "outcome": "inactive"}, {"smiles": "CCCCC(CC)CN", "note": "(stereo not given)", "outcome": "inactive"}, {"smiles": "COc1cc(/C=C/c2ccccc2)oc(=O)c1", "outcome": "inactive"}, {"smiles": "COC(=O)c1ccc(C=O)cc1", "outcome": "inactive"}, {"smiles": "ClCCCl", "outcome": "inactive"}, {"smiles": "C=CCOC(=O)c1ccccc1C(=O)OCC=C", "outcome": "inactive"}, {"smiles": "C[C@H](CCC(=O)O)[C@H]1CC[C@H]2[C@@H]3CC[C@@H]4C[C@H](O)CC[C@]4(C)[C@H]3CC[C@]12C", "outcome": "inactive"}, {"smiles": "C=CCc1ccc(OC)c(OC)c1", "outcome": "inactive"}]}]}
